Screens as filed in PubChem.
PriA SSB inh – K. pneumoniae PriA-SSBct interaction inhibition. AlphaScreen SSBct-PriA binding, biotinylated peptide. inhibition, % at 33 µM. actives 0.6% (n = 430,000); in the data active means inhibition mostly above about 37%, no sharp cut-off; inactive means mostly below about 20%
CCHF vOTU inh-1 – CCHFV vOTU protease inhibition; Pep-AMC fluorescence; inhibition, % at 11.5 µM; actives 0.55% (n = 370,000); AID 651958
TcdB inh – TcdB glycohydrolase inhibition; TcdB glycohydrolase enzymatic assay, plate reader; actives 0.24% (n = 350,000); AID 652162; P18177; inhibition, % at 9.99 µM; in the data active means inhibition above about 10%
BH1578 lux ind – quorum light induction in luxS cqsA deficient V. cholerae; actives 0.16% (n = 350,000); V. cholerae BH1578 lux reporter, luminescence, 6 h; activation, % at 18.7 µM; in the data active means activation mostly above about 9.7%, no sharp cut-off
PrPC TRFRET – cell surface PrPC inhibition, primary TR-FRET screen. TR-FRET read-out. P04156. actives 0.43% (n = 370,000). inhibition, % at 13.8 µM; in the data active means inhibition above about 24%
VHR inh abs – blocks human VHR1 dual specificity phosphatase; inhibition, % at 13.3 µM; AID 1654; actives 0.52% (n = 290,000); recombinant VHR phosphatase, pNPP absorbance; P51452; in the data active means inhibition above about 50%
Target sequence (P51452 whole entry, looked up): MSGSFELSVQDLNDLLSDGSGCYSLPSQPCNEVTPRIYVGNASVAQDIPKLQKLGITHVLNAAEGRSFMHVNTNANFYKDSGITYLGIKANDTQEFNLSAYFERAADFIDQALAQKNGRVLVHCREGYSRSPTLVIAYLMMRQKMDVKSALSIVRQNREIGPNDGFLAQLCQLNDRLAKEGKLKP
CCHF vOTU inh-2 – CCHFV vOTU protease inhibition, confirmation; inhibition, % at 11.5 µM; Recombinant CCHFV vOTU, Pep-AMC fluorescence; actives 17% (n = 1,900); shares compounds with CCHF vOTU inh-1
Large screens that a line does not name were inactive (follow-up assays come after a bar, where shown). This is a sample that favours compounds with a hit; in the whole collection about 1.5% have one here. Unless noted, no stated cut-off is given here; in the data, active means inhibition above about 30%; inactive means the rest.

Cc1cc(C)c(C)c(OCC(=O)NCC2CCCO2)c1 (centres undefined)	CCHF vOTU inh-1 33 (no result: TcdB inh) | CCHF vOTU inh-2 inactive
COc1cc(NCCCNC(C)C)c2nccc(C)c2c1	CCHF vOTU inh-1 57 (no result: VHR inh abs) | CCHF vOTU inh-2 inactive
FC(F)(F)c1cc(CO[C@@H]2CCCN[C@@H]2c2ccccc2)cc(C(F)(F)F)c1	CCHF vOTU inh-1 33 (no result: VHR inh abs) | CCHF vOTU inh-2 inactive
Cc1ccccc1SCC(=O)NNC(=O)c1ccccc1O	CCHF vOTU inh-1 39 | CCHF vOTU inh-2 inactive
Cc1cc(/C=C(\C#N)C(=O)Nc2ccccc2F)c(C)[nH]1	CCHF vOTU inh-1 33 | CCHF vOTU inh-2 inactive
CCN(C[C@H]1N[C@@](CC)(C(=O)OC)[C@H]2C(=O)N(Cc3ccccc3)C(=O)[C@@H]12)S(=O)(=O)c1ccc(OC)cc1	CCHF vOTU inh-1 33 (no result: VHR inh abs) | CCHF vOTU inh-2 inactive
CCc1cc(=O)n(CCNC(=O)Nc2cccs2)cn1	none (no result: CCHF vOTU inh-1, TcdB inh, BH1578 lux ind, PrPC TRFRET, VHR inh abs)
O=S(=O)(Nc1nc(-c2ccccc2)cs1)c1cccc(C(F)(F)F)c1	CCHF vOTU inh-1 32 | CCHF vOTU inh-2 inactive
Nc1cc(S(=O)(=O)O)cc([N+](=O)[O-])c1O	CCHF vOTU inh-1 31 | CCHF vOTU inh-2 inactive
CC(C)(C)c1ccc(/C=N/OCC(=O)NCc2ccc(F)cc2)cc1	CCHF vOTU inh-1 46 (no result: PriA SSB inh) | CCHF vOTU inh-2 inactive
Cc1cc(=O)[nH]c(-n2nc(C)c(CCC(=O)NCc3c(F)cccc3F)c2C)n1	none (no result: CCHF vOTU inh-1, TcdB inh, BH1578 lux ind, PrPC TRFRET, VHR inh abs)
CC(C)(C)S(=O)N1Cc2cc(C(=O)N3CCc4ccccc4C3)nc(-c3cccc(-c4cccnc4)c3)c2[C@@H]1CCO (some centres undefined)	CCHF vOTU inh-1 37 (no result: PriA SSB inh, BH1578 lux ind, VHR inh abs) | CCHF vOTU inh-2 inactive
COc1cccc2cc(C(=O)N3CCOCC3CO)oc12 (centres undefined)	none (no result: CCHF vOTU inh-1, TcdB inh, BH1578 lux ind, PrPC TRFRET, VHR inh abs)
O=C(NCCCn1nc(-c2ccco2)ccc1=O)Nc1ccc(F)cc1	none (no result: CCHF vOTU inh-1, TcdB inh, BH1578 lux ind, PrPC TRFRET, VHR inh abs)
COc1cc(SC)ccc1C(=O)OCC(=O)NC(=O)NC(C)C	none
CCC(=O)NC(NC(=S)Nc1cccc2cccnc12)C(Cl)(Cl)Cl (centres undefined)	none
CN(C)c1ncc(C2=C(Cl)C(=O)C(N3CCCC3)=C(Cl)C2=O)s1	CCHF vOTU inh-1 62 (no result: TcdB inh, VHR inh abs) | CCHF vOTU inh-2 49
CCSc1nc(-c2ccccc2)cc(=O)[nH]1	CCHF vOTU inh-1 31 (no result: VHR inh abs) | CCHF vOTU inh-2 inactive
O=C(NCCSc1ncc(-c2ccccc2)[nH]1)C(=O)Nc1cc(F)ccc1F	none (no result: CCHF vOTU inh-1, TcdB inh, BH1578 lux ind, PrPC TRFRET, VHR inh abs)
O=[N+]([O-])c1cc(S(=O)(=O)c2ccc(O)c([N+](=O)[O-])c2)ccc1O	CCHF vOTU inh-1 43 (no result: TcdB inh) | CCHF vOTU inh-2 inactive
FC(F)(F)c1cc(CCN2CCNC[C@@H]2c2ccccc2)cc(C(F)(F)F)c1	none (no result: VHR inh abs)
CN(C)CCCOC(=O)c1sc2ccccc2c1Cl	none
N#C/C(=C/c1ccc([N+](=O)[O-])cc1)C(N)=O	CCHF vOTU inh-1 34 | CCHF vOTU inh-2 inactive
CCN(CC)c1ccc(/C=N/NS(=O)(=O)c2ccc(C)c([N+](=O)[O-])c2)cc1	none (no result: PriA SSB inh)
Cc1noc(NS(=O)(=O)c2ccc(NC(=O)c3oc4ccc(Cl)cc4c3C)cc2)c1C	CCHF vOTU inh-1 35 | CCHF vOTU inh-2 inactive
O=C(CSc1nnc(-c2c[nH]c3ccccc23)n1-c1ccc(F)cc1)NCc1ccccc1Cl	none (no result: CCHF vOTU inh-1, TcdB inh, BH1578 lux ind, PrPC TRFRET, VHR inh abs)
O=[N+]([O-])c1ccc(/C=C/c2ccc3cccc(O)c3n2)cc1	none
Cc1ccc(NC(=O)c2cc(S(=O)(=O)N3CCCCC3)ccc2N2CCOCC2)cc1S(=O)(=O)N(C)C	none (no result: VHR inh abs)
CC(=O)Nc1ccc(S(=O)(=O)NCC(=O)OCC(=O)N2CCc3ccccc32)cc1	CCHF vOTU inh-1 30 (no result: TcdB inh) | CCHF vOTU inh-2 inactive
COc1cccc(C(C(=O)NC2CCCC2)N2CCN(c3cc(C)ccc3C)CC2)c1OC (centres undefined)	CCHF vOTU inh-1 30 (no result: PriA SSB inh, BH1578 lux ind, VHR inh abs) | CCHF vOTU inh-2 inactive
CN1CCN(C(CNS(=O)(=O)c2cccc(F)c2)c2ccsc2)CC1 (centres undefined)	none (no result: CCHF vOTU inh-1, TcdB inh, BH1578 lux ind, PrPC TRFRET, VHR inh abs)
O=C(CSc1nc2ccccc2c(=O)n1-c1ccccc1)N1CCc2ccccc2C1	none (no result: TcdB inh)
Cc1nc2cc(NC(=O)c3ccc([N+](=O)[O-])s3)ccc2s1	none
COc1cc(C2C(=C(O)c3cc(C)ccc3C)C(=O)C(=O)N2CCN(C)C)ccc1O (centres undefined)	none (no result: CCHF vOTU inh-1, TcdB inh, BH1578 lux ind, PrPC TRFRET, VHR inh abs)
COC(=O)c1cc(OC)c(OC)cc1NC(=O)c1sc2nc(C)ccc2c1N	none (no result: CCHF vOTU inh-1, TcdB inh, BH1578 lux ind, PrPC TRFRET, VHR inh abs)
